Source: PubChem BioAssay
Rows were chosen to be rich in hits. Some 20% of all compounds tested hit in one or more screens of this group.
Pf growth 96h – P. falciparum growth inhibition at 96 hour, primary screen for plastid delayed-death inhibitors | P. falciparum luciferase reporter growth, 96 h | Potency, µM (series often up to 28.7 µM), hits mostly inhibitors | 6.9% of 320,000 active
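Cell-based qHTS: luciferase-tagged P. falciparum in erythrocytes (2% hematocrit, 0.05% parasitemia final) incubated with compounds for 96 hours, 37 C, 5% CO2; luciferase detection reagent then added and luminescence measured.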
CHX counter – counter-screen hit for Shiga toxin inhibitors, cycloheximide | cell reporter, cycloheximide protein synthesis inhibition counterscreen | max response, % | AID 2314 | 12% of 300,000 active; in the data active = max response mostly above about 13%, no sharp cut-off; inactive = mostly below about 14%; also: read at 38.3 µM for the half of the compounds with a filed dose
Shiga toxin inh – Shiga toxin inhibition; 9.2% of 290,000 active; AID 2315; inhibition, % at 38.7 µM; Vero cells, Shiga toxin protein synthesis inhibition reporter; in the data active = inhibition mostly above about 28%, no sharp cut-off; inactive = mostly below about 43%
Pf growth 48h – inhibits P. falciparum growth in the first generation, 48 h; P. falciparum luciferase growth in erythrocytes, 48 h; Potency, µM (titrated, usually from 28.7 µM), usual class: inhibitors; 5.9% of 310,000 active; AID 504832
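Growth was read as firefly luciferase luminescence after a 48 h, 37 C, 5% CO2 exposure of compounds to reporter-bearing P. falciparum cultures (0.1% parasitemia, 2% hematocrit final) in Albumax-supplemented RPMI 1640.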
HCMV inh – blocks human cytomegalovirus replication. 4.5% of 410,000 active. HFF cells, HCMV-luciferase reporter, 72 h; active compounds read low. activity change, negative = inhibition, % at 57.5 µM; in the data active = activity change below about -60%; inconclusive = no clear call, values can overlap the other calls; inactive = above about -39%
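Compounds were evaluated in HFFs infected with an HCMV luciferase reporter virus (MOI 1 PFU/cell). Luciferase in lysates collected 72 h post infection served as the replication measure.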
Large screens that a line does not name were inactive. Unless noted, calls follow the shape of the dose curve; as a rule, active = well fitted inhibition curve with a large enough effect; inconclusive = small, poorly fitted or top-dose-only effect, or another doubt; inactive = no such curve, though single readings can be large or run the other way.

COc1ccc(-c2csc(-c3cccs3)n2)c(OC)c1	CHX counter 34, Shiga toxin inh 70
CC1(C)Cc2c(sc3c2c(=N)n(Cc2ccco2)c(=O)n3Cc2ccc(Cl)cc2)CO1	Pf growth 96h 10µM, Pf growth 48h 5.2µM
CCc1ccccc1NC(=O)CN(C)S(=O)(=O)c1ccc(-c2ccc(=O)[nH]n2)s1	Pf growth 96h inconclusive, Pf growth 48h inconclusive
COc1ccc(C(=O)NCc2nnc(SCC(=O)Nc3cccc(F)c3)o2)cc1	none
NC(=O)C(c1ccc(F)cc1)c1ccc(C(=O)c2ccccc2)cc1 (stereo not given)	HCMV inh inconclusive
Cc1ccc(S(=O)(=O)c2ccc(-n3nc(C)cc3N)cc2)cc1	none
COc1ccc(CCN(C)C(=O)COC(=O)/C=C/c2ccc(C)o2)cc1OC	Pf growth 96h inconclusive (no result: CHX counter, Shiga toxin inh)
O=C(NC1CC1)c1c(O)c2ccccc2[nH]c1=O	Pf growth 96h inconclusive, Pf growth 48h inconclusive, HCMV inh inconclusive
Cc1nc2c(C(=O)NCCc3ccccc3Cl)c[nH]n2c(=O)c1Cl	Pf growth 96h 10µM
CCOc1ccc(C(C(=O)NC2CCCC2)N(C(=O)CNC(=O)c2ccco2)c2cccnc2)cc1 (stereo not given)	Pf growth 48h inconclusive
O=C(Nc1cc2c(cc1C(=O)c1cccc(Br)c1)OCCO2)c1ccccc1F	none (no result: Pf growth 96h, CHX counter, Shiga toxin inh, Pf growth 48h)
COC(=O)Cc1c(O)ccn(CCc2c[nH]c3ccc(OC)cc23)c1=O	HCMV inh -73
Cc1ccc(N=Nc2c(N)nn3c(C)cc(C)nc23)cc1	CHX counter 21
CC(=O)c1ccc(C(=O)N2CCc3c([nH]c4ccccc34)C2c2cccc(C)n2)s1 (stereo not given)	Pf growth 96h 13.1µM, Pf growth 48h inconclusive
CC1CCN(C(=O)c2[nH]cnc2C(=O)N[C@@H](C)C(=O)OC(C)(C)C)CC1	none
O=S(=O)(Nc1cccc(-c2cn3ccsc3n2)c1)c1ccc(F)cc1	CHX counter 25.4, Shiga toxin inh 105.9 (no result: Pf growth 96h)
O=C(Nc1ccncc1)c1ccccc1F	none
CC1CCc2c(sc3nc(CN4CCOCC4)nc(NS(=O)(=O)c4cccc([N+](=O)[O-])c4)c23)C1 (stereo not given)	Pf growth 96h 13µM (no result: Pf growth 48h)
CC(C)CC(c1nnnn1Cc1cccs1)N1CCN(c2nc3ccccc3s2)CC1 (stereo not given)	CHX counter 20, Pf growth 48h 12µM, HCMV inh inconclusive
CN(C)CC(=O)c1c(N)n(Cc2ccccc2)c(=O)n(C)c1=O	none
Cc1cnc(C)c(N2CCN(Cc3nc(-c4cccc(F)c4F)oc3C)CC2)n1	Pf growth 96h inconclusive, Pf growth 48h inconclusive, HCMV inh inconclusive
COc1cc(OC)cc(C(=O)c2c(C)c(C#N)c3ccccn23)c1	Pf growth 96h inconclusive, Pf growth 48h 8.28µM
Cc1ccc(Oc2nc(CN3CCOCC3)nc3sc4c(c23)CCC(C)C4)cc1C (stereo not given)	Pf growth 96h inconclusive, Pf growth 48h 12µM
CCOC(=O)CSc1nnc(NC(=O)c2cccc([N+](=O)[O-])c2)s1	Pf growth 96h 12µM
Cn1cc(C(=O)C(=O)N2CCCCC2)c2ccccc21	none (no result: Pf growth 96h, CHX counter, Shiga toxin inh, Pf growth 48h)
O=C(Nc1ccc2c(c1)CCC2)Nc1ccc(F)cc1F	Pf growth 96h inconclusive, CHX counter 67.3, Shiga toxin inh 73.5
COc1cc2c(cc1OC)CN(CC(=O)Nc1ccc(Cl)c(S(=O)(=O)N(C)C)c1)CC2	Pf growth 96h inconclusive, Pf growth 48h 13µM (no result: HCMV inh)
COC(=O)c1ccc(Nc2ncnc3c2nc2n3CCCC2)cc1	none (no result: Pf growth 96h, CHX counter, Shiga toxin inh, Pf growth 48h)
CCc1ccc(-c2cc(C)no2)cc1S(=O)(=O)N1CCN(c2ccccn2)CC1	Pf growth 96h inconclusive, Pf growth 48h inconclusive
COc1cccc(Nc2nc(N)c([N+](=O)[O-])c(N3CCOCC3)n2)c1	Pf growth 96h 15µM, Pf growth 48h inconclusive
CCOc1cc(-c2nnc(SCC(=O)NCc3ccccc3)nc2-c2ccc(OC)c(OCC)c2)ccc1OC	HCMV inh -75 (no result: Pf growth 96h, CHX counter, Shiga toxin inh, Pf growth 48h)
Cc1ccc(S(=O)(=O)Nc2ccccc2C(=O)Nc2nc(-c3ccc(F)cc3)cs2)cc1	Pf growth 96h inconclusive, Pf growth 48h 13µM, HCMV inh -103
COc1ccc(NC(=O)CN(Cc2ccccc2)S(=O)(=O)c2ccc3nc(C)sc3c2)cc1	none (no result: Pf growth 96h, CHX counter, Shiga toxin inh, Pf growth 48h)
CCCOc1ccc(-c2nnc(-c3ccco3)o2)cc1	Pf growth 96h 12µM, CHX counter 51
CC1CCCC(C)N1C(=O)COC(=O)C1CCN(S(=O)(=O)c2c(Cl)cccc2Cl)CC1 (stereo not given)	Pf growth 96h inconclusive, Pf growth 48h inconclusive (no result: CHX counter, Shiga toxin inh)
COc1cc(CN2CCC(CO)(CCOc3ccccc3)CC2)cc(OC)c1	Pf growth 96h 12µM, Pf growth 48h 12µM, HCMV inh inconclusive
CCCc1cc(N2CCN(c3ccccn3)CC2)n2nc(C)c(-c3ccccc3)c2n1	Pf growth 96h inconclusive (no result: Pf growth 48h)
O=C(Nc1ccccc1)c1ccc(=O)n(Cc2ccc(F)c(F)c2)c1	Pf growth 96h inconclusive
